# Measured values from PubChem BioAssay AID1159580 (chemical genetic matrix, 2015).
# In all, about 5,500 compounds went through this assay and about 2,000 (36%) were called active. Not shown: some 18% with an inconclusive outcome. This is one part of the list. Unmarked numbers belong to inactive results. Rule as the data show it: active = normalized growth mostly below about 0.91 (no sharp cut-off); inconclusive = no clear call, values can overlap the other calls; inactive = mostly above about 0.92.
# Experiment: chemical genetic growth profiling, strain panel (AID 1159580);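 also: tested at 20 µM; growth read once vehicle control cultures reached saturation at 30 °C; 1 = growth at the plate median or of vehicle wells; lower values mean less growth of the strain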
# Details: S. cerevisiae deletion strains, growth OD
smiles,measurement,setting,value
CC12CCC3C(CC=C4CC(O)CCC43C)C1CCC2=O (centres undefined),normalized growth,"locus YAL013W, strain DEP1, hits give low values",0.948
same,normalized growth,"locus YAL021C, strain ccr4, hits give low values",0.838 (active)
same,normalized growth,"locus YAL026C, strain drs2, hits give low values",0.582 (active)
same,normalized growth,"locus YAL030W, strain snc1, hits give low values",0.927 (active)
same,normalized growth,"locus YBL061C, strain skt5, hits give low values",0.936
same,normalized growth,"locus YBR009C, strain hhf1, hits give low values",0.834 (active)
same,normalized growth,"locus YBR021W, strain FUR4, hits give low values",0.752 (active)
same,normalized growth,"locus YBR023C, strain chs3, hits give low values",0.933
same,normalized growth,"locus YBR171W, strain sec66, hits give low values",0.978
same,normalized growth,"locus YBR229C, strain ROT2, hits give low values",1.02
same,normalized growth,"locus YBR231C, strain swc5, hits give low values",0.926
same,normalized growth,"locus YBR279W, strain paf1, hits give low values",0.876 (active)
same,normalized growth,"locus YCL011C, strain gbp2, hits give low values",0.886 (active)
same,normalized growth,"locus YCL016C, strain dcc1, hits give low values",0.9 (active)
same,normalized growth,"locus YCL029C, strain bik1, hits give low values",0.904 (active)
same,normalized growth,"locus YCL069W, strain vba3, hits give low values",0.94
same,normalized growth,"locus YCR088W, strain abp1, hits give low values",1.02
same,normalized growth,"locus YDL005C, strain med2, hits give low values",0.995
same,normalized growth,"locus YDL035C, strain GPR1, hits give low values",0.787 (active)
same,normalized growth,"locus YDL040C, strain nat1, hits give low values",1.02
same,normalized growth,"locus YDL074C, strain BRE1, hits give low values",0.778 (active)
same,normalized growth,"locus YDL101C, strain DUN1, hits give low values",0.994
same,normalized growth,"locus YDL134C, strain PPH21, hits give low values",0.85 (active)
same,normalized growth,"locus YDL185W, strain tfp1, hits give low values",1.04
same,normalized growth,"locus YDL192W, strain arf1, hits give low values",0.934
same,normalized growth,"locus YDR001C, strain nth1, hits give low values",1.03
same,normalized growth,"locus YDR069C, strain doa4, hits give low values",0.945
same,normalized growth,"locus YDR101C, strain arx1, hits give low values",0.955
same,normalized growth,"locus YDR137W, strain rgp1, hits give low values",0.473 (active)
same,normalized growth,"locus YDR159W, strain sac3, hits give low values",0.916
same,normalized growth,"locus YDR162C, strain NBP2, hits give low values",0.828 (active)
same,normalized growth,"locus YDR195W, strain ref2",1.54 [resistant] (active)
same,normalized growth,"locus YDR297W, strain sur2, hits give low values",0.95
same,normalized growth,"locus YDR318W, strain mcm21, hits give low values",0.886 (active)
same,normalized growth,"locus YDR334W, strain swr1, hits give low values",1.04
same,normalized growth,"locus YDR335W, strain msn5, hits give low values",0.961
same,normalized growth,"locus YDR388W, hits give low values",1.02
same,normalized growth,"locus YDR392W, strain spt3, hits give low values",0.234 (active)
same,normalized growth,"locus YDR502C, strain sam2, hits give low values",0.879 (active)
same,normalized growth,"locus YEL003W, strain gim4, hits give low values",0.88 (active)
same,normalized growth,"locus YEL037C, strain rad23, hits give low values",1
same,normalized growth,"locus YEL061C, strain CIN8 (second series), hits give low values",1.01
same,normalized growth,"locus YER015W, strain faa2, hits give low values",0.869 (active)
same,normalized growth,"locus YER016W, strain bim1, hits give low values",1.01
same,normalized growth,"locus YER110C, hits give low values",1.06
same,normalized growth,"locus YER111C, strain swi4, hits give low values",1.01
same,normalized growth,"locus YER155C, strain BEM2 (second series), hits give low values",0.84 (active)
same,normalized growth,"locus YER155C, strain BEM2, hits give low values",1.02
same,normalized growth,"locus YER167W, strain BCK2, hits give low values",0.929
same,normalized growth,"locus YFR010W, strain ubp6, hits give low values",0.891 (active)
same,normalized growth,"locus YGL078C, strain dbp3, hits give low values",0.979
same,normalized growth,"locus YGL086W, strain mad1, hits give low values",0.888 (active)
same,normalized growth,"locus YGL167C, strain pmr1, hits give low values",1
same,normalized growth,"locus YGL173C, strain kem1, hits give low values",0.879 (active)
same,normalized growth,"locus YGL227W, strain vid30, hits give low values",1.01
same,normalized growth,"locus YGL240W, strain doc1, hits give low values",0.911
same,normalized growth,"locus YGL248W, strain PDE1, hits give low values",0.857 (active)
same,normalized growth,"locus YGL253W, strain hxk2, hits give low values",0.791 (active)
same,normalized growth,"locus YGR078C, strain PAC10, hits give low values",0.887
same,normalized growth,"locus YGR135W, strain pre9, hits give low values",0.871 (active)
same,normalized growth,"locus YGR252W, strain gcn5, hits give low values",0.62 (active)
same,normalized growth,"locus YHR013C, strain ard1, hits give low values",0.868
same,normalized growth,"locus YHR027C, strain rpn1, hits give low values",0.895 (active)
same,normalized growth,"locus YHR030C, strain SLT2, hits give low values",1.03
same,normalized growth,"locus YHR079C, strain IRE1 (second series), hits give low values",1.02
same,normalized growth,"locus YHR094C, strain hxt1, hits give low values",1.05
same,normalized growth,"locus YHR129C, strain ARP1, hits give low values",0.905 (active)
same,normalized growth,"locus YHR142W, strain chs7, hits give low values",0.768 (active)
same,normalized growth,"locus YHR200W, strain rpn10, hits give low values",0.93
same,normalized growth,"locus YIL066C, strain RNR3, hits give low values",0.823 (active)
same,normalized growth,"locus YIL073C, strain SPO22, hits give low values",0.783
same,normalized growth,"locus YIL125W, strain kgd1, hits give low values",0.989
same,normalized growth,"locus YIR030C, strain dcg1, hits give low values",1
same,normalized growth,"locus YJL092W, strain hpr5, hits give low values",0.948
same,normalized growth,"locus YJL095W, strain BCK1 (second series), hits give low values",0.825 (active)
same,normalized growth,"locus YJL095W, strain BCK1, hits give low values",0.655 (active)
same,normalized growth,"locus YJL115W, strain asf1, hits give low values",0.997
same,normalized growth,"locus YJL129C, strain trk1, hits give low values",0.801 (active)
same,normalized growth,"locus YJL134W, strain LCB3, hits give low values",1.03
same,normalized growth,"locus YJL154C, strain vps35, hits give low values",1.02
same,normalized growth,"locus YJL164C, strain tpk1, hits give low values",0.845 (active)
same,normalized growth,"locus YJL166W, strain qcr8, hits give low values",0.813 (active)
same,normalized growth,"locus YJL168C, strain set2, hits give low values",1.04
same,normalized growth,"locus YJL187C, strain SWE1 (second series), hits give low values",0.879
